Source: paper PMC5540273 (PLoS ONE, 2017)

Test system: BRSK1
Details: concentration: 1 μM, replicates: in singlicate; n = 1
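Note: KINOMEscan kinase panel screen.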

| SMILES | %Inh [%] |
| --- | --- |
| Cc1c2ccc(N(C)c3ccnc(Nc4cccc(S(N)(=O)=O)c4)n3)cc2nn1Cc1ccccc1.Cl.Cl [GW787226] | 0 |
| Fc1ccc(-c2ncn(CCCN3CCOCC3)c2-c2cccnc2)cc1 [SB-211743] | 0 |
| COc1ccc(Nc2ncc(C#N)c(Nc3ccccc3C(N)=O)n2)cc1N1CCN(C)CC1.Cl [GSK1558669] | 90.9 |
| O=c1cc(N2CCOCC2)nc2n(Cc3cccc4ccccc34)ccn12 [GSK2333389] | 1 |
| CCc1nc(-c2cccc(C)c2)c(-c2ccnc(NCc3ccccc3)c2)s1 | 2 |
| O=C(NCCNc1ccnc(Nc2ccc(F)cc2)n1)c1cc2ccccc2s1 [GSK1379874] | 0 |
| O=C(NCCNc1ccnc(Nc2ccc(F)cc2)n1)Nc1ccccc1F [GSK1379880] | 0 |
| CN(C(=O)c1ccc(-c2cc(-c3c[nH]nc3-c3ccccn3)ccn2)cc1)C1CCOCC1 [GW810083] | 3 |
| O=C(Nc1n[nH]c2cc(-c3cccc(F)c3)ccc12)C1CC1 [SB-735464] | 34 |
| Cc1nnc(-c2ccc(C)c(-c3ccc(C(=O)Nc4ccc(NS(C)(=O)=O)cc4)cc3)c2)o1 [GW702865] | 9 |
| COc1ccc(S(=O)(=O)NC2CCN(c3cc(C)nc(Nc4cccc(C#N)c4)n3)CC2)cc1.O=C(O)C(F)(F)F [GSK1653539] | 0 |
| O=C(NOCC1CC1)c1ccc(F)c(F)c1Nc1ccc(I)cc1Cl | 0 |
| COc1cc2c(cc1OC[C@@H](O)CO)ncc1c3ccc(C#N)cc3[nH]c21 | 0 |
